Test results: the supplement of paper PMC6555819

Key:
Assay in all cases: PBM binding z-score (relative to random genomic background probes); higher = stronger binding; sequences stand for … in GC…GCGATTGACAGCGTAGAATGAAGG
[1] = system: FXR:RXRa (NR concentration 270 nM, RXRa partner concentration 90 nM)
In short: (§1)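 Regression normalization was applied to scanned fluorescence from custom Agilent 4×180K protein-binding microarrays. Before scanning, arrays were incubated 1 h with ligand-free nuclear receptor dimers, and binding was detected with antibodies against each partner (one per run). Binding z-scores use the random background probes as reference.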

[2] = system: LXRa:RXRa (NR concentration 270 nM, RXRa partner concentration 90 nM)
In short: as §1

[3] = system: LXRa homodimer (NR concentration 270 nM)
In short: as §1

[4] = system: LXRb:RXRa (NR concentration 270 nM, RXRa partner concentration 90 nM)
In short: as §1

[5] = system: LXRb homodimer (NR concentration 270 nM)
In short: as §1

[6] = system: PPARa:RXRa (NR concentration 270 nM, RXRa partner concentration 90 nM)
In short: as §1

[7] = system: PPARg:RXRa (NR concentration 180 nM, RXRa partner concentration 90 nM)
In short: as §1

[8] = system: PPARg:RXRa 270nM:90nM, anti-RXR (NR concentration 270 nM, RXRa partner concentration 90 nM)
In short: as §1

[9] = system: PPARg:RXRa 30nM:10nM, anti-RXR (NR concentration 30 nM, RXRa partner concentration 10 nM)
In short: as §1

[10] = system: PPARg:RXRa 90nM:30nM, anti-RXR (NR concentration 90 nM, RXRa partner concentration 30 nM)
In short: as §1

[11] = system: PPARg:RXRa DBDmut IVT, anti-RXR (DBD mutation: RXRa K156A/R161A, NR concentration 270 nM, RXRa partner concentration 90 nM)
In short: as §1

[12] = system: PPARg:RXRa IVT, anti-PPARg (NR concentration 270 nM, RXRa partner concentration 90 nM)
In short: as §1

[13] = system: PPARg DBDmut:RXRa IVT, anti-PPARg (DBD mutation: PPARg1 K132A/R137A, NR concentration 270 nM, RXRa partner concentration 90 nM)
In short: as §1

[14] = system: PPARg DBDmut IVT, anti-PPARg (DBD mutation: PPARg1 K132A/R137A, NR concentration 270 nM)
In short: as §1

[15] = system: PPARg homodimer (NR concentration 180 nM)
In short: as §1

[16] = system: PXR:RXRa (NR concentration 270 nM, RXRa partner concentration 90 nM)
In short: as §1

[17] = system: PXR homodimer (NR concentration 270 nM)
In short: as §1

[18] = system: RARa:RXR (NR concentration 270 nM, RXRa partner concentration 90 nM)
In short: as §1

[19] = system: RARa homodimer (NR concentration 270 nM)
In short: as §1

[20] = system: RARb:RXRa (NR concentration 270 nM, RXRa partner concentration 90 nM)
In short: as §1

## TTTCAAAGTTCAAAGGTAACGTAAGTATCCACAC
[1]
  PBM binding z-score: 7.1
[2]
  PBM binding z-score: 6.88
[3]
  PBM binding z-score: 6.41
[4]
  PBM binding z-score: 4.86
[5]
  PBM binding z-score: 2.71
[6]
  PBM binding z-score: 5.69
[7]
  PBM binding z-score: 6
[8]
  PBM binding z-score: 6.43
[9]
  PBM binding z-score: 3.39
[10]
  PBM binding z-score: 5.49
[11]
  PBM binding z-score: 0.271
[12]
  PBM binding z-score: 2.61
[13]
  PBM binding z-score: 1.49
[14]
  PBM binding z-score: 1.37
[15]
  PBM binding z-score: 3.4
[16]
  PBM binding z-score: 5.62
[17]
  PBM binding z-score: 4.59
[18]
  PBM binding z-score: 6.38
[19]
  PBM binding z-score: 1.45
[20]
  PBM binding z-score: 4.99

## TCGAGTAGTTTAGTCGGGGCATTCAGCCAACATA
[1]
  PBM binding z-score: -0.125
[2]
  PBM binding z-score: -0.295
[3]
  PBM binding z-score: -0.441
[4]
  PBM binding z-score: 0.256
[5]
  PBM binding z-score: -0.38
[6]
  PBM binding z-score: 0.346
[7]
  PBM binding z-score: -0.694
[8]
  PBM binding z-score: 0.0847
[9]
  PBM binding z-score: 0.837
[10]
  PBM binding z-score: 0.633
[11]
  PBM binding z-score: 1.24
[12]
  PBM binding z-score: -0.182
[13]
  PBM binding z-score: -0.281
[14]
  PBM binding z-score: -0.699
[15]
  PBM binding z-score: -0.472
[16]
  PBM binding z-score: 0.139
[17]
  PBM binding z-score: -0.0137
[18]
  PBM binding z-score: 0.146
[19]
  PBM binding z-score: -0.408
[20]
  PBM binding z-score: 0.0588

## CGTCCAAGGTCAGAGAGGTCAGGGAATGCCGAGT
[1]
  PBM binding z-score: 6.63
[2]
  PBM binding z-score: 5.17
[3]
  PBM binding z-score: 3.24
[4]
  PBM binding z-score: 4.51
[5]
  PBM binding z-score: 0.359
[6]
  PBM binding z-score: 5
[7]
  PBM binding z-score: 4.38
[8]
  PBM binding z-score: 4.53
[9]
  PBM binding z-score: 1.42
[10]
  PBM binding z-score: 3.6
[11]
  PBM binding z-score: 2.19
[12]
  PBM binding z-score: 3.4
[13]
  PBM binding z-score: 0.15
[14]
  PBM binding z-score: 0.231
[15]
  PBM binding z-score: 4.31
[16]
  PBM binding z-score: 5.87
[17]
  PBM binding z-score: 10.6
[18]
  PBM binding z-score: 5.44
[19]
  PBM binding z-score: 1.09
[20]
  PBM binding z-score: 5.55

## ACGAGTTGGTCAGCTGAGGTCACACACAATTCGG
[1]
  PBM binding z-score: 3.59
[2]
  PBM binding z-score: 3.08
[3]
  PBM binding z-score: 1.81
[4]
  PBM binding z-score: 3.17
[5]
  PBM binding z-score: -0.229
[6]
  PBM binding z-score: 3.6
[7]
  PBM binding z-score: 1.64
[8]
  PBM binding z-score: 2.17
[9]
  PBM binding z-score: 0.283
[10]
  PBM binding z-score: 1.3
[11]
  PBM binding z-score: 0.74
[12]
  PBM binding z-score: 1.98
[13]
  PBM binding z-score: -0.0405
[14]
  PBM binding z-score: 0.48
[15]
  PBM binding z-score: 2.66
[16]
  PBM binding z-score: 5.43
[17]
  PBM binding z-score: 2.1
[18]
  PBM binding z-score: 4.82
[19]
  PBM binding z-score: 0.588
[20]
  PBM binding z-score: 3.59

## AATACAGGGTCATCGTAGGCCACAGTACGCACAG
[1]
  PBM binding z-score: 7.48
[2]
  PBM binding z-score: 6.72
[3]
  PBM binding z-score: 3.33
[4]
  PBM binding z-score: 4.97
[5]
  PBM binding z-score: 1.33
[6]
  PBM binding z-score: 5.98
[7]
  PBM binding z-score: 7.16
[8]
  PBM binding z-score: 6.32
[9]
  PBM binding z-score: 2.8
[10]
  PBM binding z-score: 5.05
[11]
  PBM binding z-score: 3.1
[12]
  PBM binding z-score: 4.6
[13]
  PBM binding z-score: 2.5
[14]
  PBM binding z-score: 1.08
[15]
  PBM binding z-score: 2.97
[16]
  PBM binding z-score: 5.59
[17]
  PBM binding z-score: 0.511
[18]
  PBM binding z-score: 5.47
[19]
  PBM binding z-score: 1.06
[20]
  PBM binding z-score: 4.59

## GCAGACAGGTGAAACGCATGTAACTCAGGGTGGC
[1]
  PBM binding z-score: -0.379
[2]
  PBM binding z-score: -0.173
[3]
  PBM binding z-score: -0.544
[4]
  PBM binding z-score: -0.265
[5]
  PBM binding z-score: -1.29
[6]
  PBM binding z-score: 0.825
[7]
  PBM binding z-score: 0.841
[8]
  PBM binding z-score: -0.0772
[9]
  PBM binding z-score: -0.653
[10]
  PBM binding z-score: -0.344
[11]
  PBM binding z-score: 0.516
[12]
  PBM binding z-score: 0.404
[13]
  PBM binding z-score: -1.74
[14]
  PBM binding z-score: -0.927
[15]
  PBM binding z-score: -0.716
[16]
  PBM binding z-score: -0.307
[17]
  PBM binding z-score: -0.659
[18]
  PBM binding z-score: -0.0582
[19]
  PBM binding z-score: -0.606
[20]
  PBM binding z-score: 0.532

## CGTAGTTGGTCAGGAGGTCACACACCGGATATGA
[1]
  PBM binding z-score: 3.37
[2]
  PBM binding z-score: 3.49
[3]
  PBM binding z-score: 2.03
[4]
  PBM binding z-score: 3.36
[5]
  PBM binding z-score: 0.65
[6]
  PBM binding z-score: 4.17
[7]
  PBM binding z-score: 2.96
[8]
  PBM binding z-score: 4.01
[9]
  PBM binding z-score: 1.36
[10]
  PBM binding z-score: 3.36
[11]
  PBM binding z-score: 1.51
[12]
  PBM binding z-score: 3.49
[13]
  PBM binding z-score: 0.964
[14]
  PBM binding z-score: 0.266
[15]
  PBM binding z-score: 4.08
[16]
  PBM binding z-score: 4.4
[17]
  PBM binding z-score: 1.55
[18]
  PBM binding z-score: 4.87
[19]
  PBM binding z-score: 1.81
[20]
  PBM binding z-score: 3.54
